The nature of assay [1]: S16 Schwann cell PMP22 intronic element beta-lactamase assay (AID 624044; calls by dose curve;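 note: 0% = DMSO and -100% = potassium clavulanate positive control; nearly all actives have a fitted effect of over 15% in size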). The following applies: S16 rat Schwann cells, PMP22 element beta-lactamase FRET, 24 h; ratio activity, negative = inhibition: at 38.3 µM (top of the series) unless noted. In short, it runs like this: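 Rat S16 Schwann cells with beta-Lac driven by a PMP22 intronic element, compound-treated 24 h at 37 °C. LiveBLAzer FRET B/G read: 460 nm normalized to potassium clavulanate vs DMSO; 535 nm FRET as viability; concentration-effect curves classified.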

For assay [2], the system named is 3D7. Description: qHTS profiling for inhibitors of Plasmodium falciparum proliferation (AID 504749).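 For activity, negative = inhibition: 0% = DMSO vehicle and full inhibition = artemisinin control.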 Note: nearly all actives have a fitted effect of over 60% in size. Note: potency is the fitted concentration of half-maximal effect. The following applies: P. falciparum in erythrocytes, SYBR Green DNA, 72 h; series mostly up to 28.7 µM. In short, it runs like this:
(§1)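 P. falciparum-infected erythrocytes (0.3% parasitemia, 2.5% hematocrit final) were exposed to compounds for 72 h at 37 C in 5% CO2, then lysed with SYBR Green buffer overnight at room temperature; parasite DNA fluorescence was normalized to artemisinin and DMSO controls.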
(In general: In qHTS, concentration-response curves come from the screen itself.)

For assay [3], the system named is ATS95. Described as above. The following applies: P. falciparum in erythrocytes, SYBR Green DNA, 72 h; series mostly up to 28.7 µM. In short, it runs like this: as §1
Assay [4] relates to CP185. Described as above. The following applies: P. falciparum in erythrocytes, SYBR Green DNA, 72 h; series mostly up to 28.7 µM. In short, it runs like this:
as §1

Assay [5] relates to CP201. Described as above. The following applies: P. falciparum in erythrocytes, SYBR Green DNA, 72 h; series mostly up to 28.7 µM. The method, boiled down: as §1
Assay [6] concerns CP211. The description is as above. The following applies: P. falciparum in erythrocytes, SYBR Green DNA, 72 h; series mostly up to 28.7 µM. The method, boiled down: as §1
The subject of assay [7] is CP217. The assay is described as above. The following applies: P. falciparum in erythrocytes, SYBR Green DNA, 72 h; series mostly up to 28.7 µM. In short, it runs like this: as §1
The subject of assay [8] is CP238. The description is as above. The following applies: P. falciparum in erythrocytes, SYBR Green DNA, 72 h; series mostly up to 28.7 µM. In short, it runs like this:
as §1

In assay [9] the test system is CP252. The description is as above. The following applies: P. falciparum in erythrocytes, SYBR Green DNA, 72 h; series mostly up to 12.8 µM. The method, boiled down: as §1
The subject of assay [10] is CP256. The description is as above. The following applies: P. falciparum in erythrocytes, SYBR Green DNA, 72 h; series mostly up to 28.7 µM. The method, boiled down:
as §1

In assay [11] the test system is CP266. Described as above. The following applies: P. falciparum in erythrocytes, SYBR Green DNA, 72 h; series mostly up to 12.8 µM. The method, boiled down:
as §1

Assay [12] has as its system CP269. Described as above. The following applies: P. falciparum in erythrocytes, SYBR Green DNA, 72 h; series mostly up to 28.7 µM. The method, boiled down:
as §1

The subject of assay [13] is CP297. The assay is described as above. The following applies: P. falciparum in erythrocytes, SYBR Green DNA, 72 h; series mostly up to 28.7 µM. In short, it runs like this:
as §1

Assay [14] deals with CP305. The assay is described as above. The following applies: P. falciparum in erythrocytes, SYBR Green DNA, 72 h; series mostly up to 28.7 µM. In short, it runs like this:
as §1

For assay [15], the system named is CP315. The description is as above. The following applies: P. falciparum in erythrocytes, SYBR Green DNA, 72 h; series mostly up to 28.7 µM. In short, it runs like this:
as §1

Assay [16] has as its system CP329. The description is as above. The following applies: P. falciparum in erythrocytes, SYBR Green DNA, 72 h; series mostly up to 28.7 µM. The method, boiled down:
as §1

Assay [17] has as its system DIV30. The assay is described as above. The following applies: P. falciparum in erythrocytes, SYBR Green DNA, 72 h; series mostly up to 28.7 µM. In short, it runs like this:
as §1

Assay [18] concerns ECU. Described as above. The following applies: P. falciparum in erythrocytes, SYBR Green DNA, 72 h; series mostly up to 28.7 µM. The method, boiled down:
as §1

Assay [19] has as its system HB3. Described as above. The following applies: P. falciparum in erythrocytes, SYBR Green DNA, 72 h; series mostly up to 28.7 µM. The method, boiled down:
as §1

Assay [20] relates to N140. The assay is described as above. The following applies: P. falciparum in erythrocytes, SYBR Green DNA, 72 h; series mostly up to 28.7 µM. In short, it runs like this:
as §1

Structures are written as SMILES. Inconclusive results are not listed. Active and inactive are the calls of the source. Unless noted, calls come from the whole dose curve; as a rule, active = well fitted inhibition curve with a large enough effect; inconclusive = small, poorly fitted or top-dose-only effect; inactive = flat fitted curve, though single readings scatter.

For `CC(C)c1c(CN(C)[C@@H](C)Cc2ccccc2)n(C)n(-c2ccccc2)c1=O`, in assay [1], the ratio activity, negative = inhibition was -8.16% [at 17.1 µM] (active). Further, the Potency result in assay [2], in [3], in assay [4], in [5], in assay [6] and in [7] was “inactive” each time. Also, the Potency result in assay [8], in assay [9], in assay [10], in [11], in assay [12] and in assay [13] was “inactive” each time. For the same compound, the Potency entry in [14], in [15], in [16], in [17], in assay [18] and in assay [19] was “inactive” throughout. In addition, the Potency result in assay [20] was “inactive”.

On to `C[C@H](N)[C@@H](O)c1ccccc1`, for which the Potency result in assay [1], in [2], in assay [3], in assay [4], in [5] and in [6] was “inactive” throughout. For the same compound, the Potency entry in assay [7], in assay [8], in assay [9], in assay [10], in [11] and in assay [12] was “inactive” each time. Further, the Potency entry in assay [13], in assay [14], in [15], in assay [16], in [17] and in assay [18] was “inactive” each time. Besides, the Potency result in [19] and in assay [20] was “inactive” in each case.

For the compound `C[C@@]12CCC(=O)C=C1C=C[C@H]1[C@H]3CC[C@](O)(CCC(=O)O)[C@]3(C)CC[C@@H]12`, the Potency result in assay [1], in assay [2], in [3], in [4], in assay [5] and in assay [6] was “inactive” in each case. Besides, the Potency entry in assay [7], in [8], in [9], in [10], in assay [11] and in assay [12] was “inactive” in each case. Besides, the Potency entry in assay [13], in assay [14], in assay [15], in assay [16], in [17] and in assay [18] was “inactive” each time. Further, in assay [20], the Potency result is “inactive”.

As to `CC[C@@H]1[C@@H]2C[C@H]3[C@H]4N(C)c5ccccc5[C@@]45C[C@@H]([C@@H]2[C@@H]5O)N3[C@H]1O`, the Potency entry in [1], in assay [2], in assay [3], in assay [4], in assay [5] and in assay [6] was “inactive” each time. Moreover, the Potency entry in [7], in assay [8], in [9], in assay [10], in assay [11] and in assay [12] was “inactive” throughout. Moreover, the Potency result in assay [13], in [14], in assay [15], in assay [16], in [17] and in [18] was “inactive” each time. Also, the Potency result in assay [19] and in assay [20] was “inactive” in each case.

Turning to `C[C@@]12CC[C@H]3[C@@H](CC[C@@H]4C[C@H]5S[C@H]5C[C@]43C)[C@H]1CC[C@H]2O`, the Potency entry in [1], in [2], in assay [3], in assay [4], in [5] and in assay [6] was “inactive” each time. The Potency result in assay [7], in assay [8], in assay [9], in [10], in [11] and in [12] was “inactive” in each case. For the same compound, the Potency result in [13], in [14], in [15], in [16], in [17] and in assay [18] was “inactive” throughout. Further, the Potency result in [19] and in assay [20] was “inactive” in each case.

For the compound `COc1ccc2c(c1OC)CN1CCc3cc4c(cc3[C@H]1C2)OCO4`, the Potency result in assay [1] was “inactive”. Moreover, the Potency in assay [3] is 2.51 µM (active); in assay [4], 2.51 µM (active); in assay [6], 2.03 µM (active); in assay [8], 3.55 µM (active); in [10], 3.16 µM (active); in assay [12], 2.03 µM (active). Besides, the Potency in [13] was 1.81 µM (active); in assay [14], 2.28 µM (active); in assay [15] it was 3.61 µM (active); in assay [16], 1.61 µM (active); in assay [17] it was 2.56 µM (active).

For `C#CCN(C)[C@@H](C)Cc1ccccc1`, the Potency entry in assay [1], in [2], in [3], in assay [4], in [5] and in assay [6] was “inactive” throughout. For the same compound, the Potency entry in assay [7], in [8], in assay [9], in assay [10], in [11] and in assay [12] was “inactive” in each case. Further, the Potency entry in assay [13], in [14], in assay [15], in assay [16], in assay [17] and in assay [18] was “inactive” in each case. The Potency entry in [19] and in assay [20] was “inactive” in each case.

Turning to `CCNC[C@H](O)c1cccc(O)c1`, the Potency result in [1], in assay [2], in assay [3], in assay [4], in [5] and in assay [6] was “inactive” in each case. Further, the Potency result in assay [7], in [8], in [9], in assay [10], in assay [11] and in assay [12] was “inactive” each time. For the same compound, the Potency entry in assay [14], in assay [15], in [16], in assay [17], in assay [18] and in assay [19] was “inactive” throughout. For the same compound, the Potency entry in assay [20] was “inactive”.

For the compound `CC[C@@]1(c2ccc(N)cc2)CCC(=O)NC1=O`, the Potency entry in assay [2], in assay [3], in assay [4], in assay [5], in assay [6] and in assay [7] was “inactive” each time. Also, the Potency result in assay [8], in assay [9], in [10], in assay [11], in assay [12] and in assay [13] was “inactive” throughout. The Potency entry in assay [14], in assay [15], in [16], in assay [17], in assay [18] and in [19] was “inactive” throughout. Besides, the Potency entry in [20] is “inactive”.

Consider `CC(=O)O[C@H]1CC[C@@]2(C)C(=CC[C@@H]3[C@H]2CC[C@]2(C)C(=O)CC[C@H]32)C1`, for which the Potency result in assay [1], in assay [2], in [3], in [4], in assay [5] and in [6] was “inactive” each time. For the same compound, the Potency entry in assay [7], in [8], in assay [9], in [10], in assay [11] and in assay [12] was “inactive” throughout. Besides, the Potency result in assay [13], in assay [14], in assay [15], in assay [16], in assay [17] and in [18] was “inactive” throughout. In addition, the Potency result in assay [19] and in assay [20] was “inactive” each time.

`C[C@H](NC(C)(C)C)C(=O)c1cccc(Cl)c1`: the Potency result in assay [1], in assay [2], in [3], in assay [4], in [5] and in [6] was “inactive” throughout. Also, the Potency entry in assay [7], in assay [8], in [9], in assay [10], in assay [11] and in assay [12] was “inactive” each time. The Potency result in [13], in [14], in [15], in assay [16], in assay [17] and in assay [18] was “inactive” each time. Moreover, the Potency result in assay [19] and in assay [20] was “inactive” throughout.

As to `C[N+]1([O-])[C@@H]2CC(OC(=O)[C@@H](CO)c3ccccc3)C[C@@H]1[C@H]1O[C@H]12` (some centres undefined), the Potency result in [1], in assay [2], in assay [3], in assay [4], in assay [5] and in assay [6] was “inactive” each time. Also, the Potency entry in [7], in [8], in [9], in [10], in [11] and in assay [12] was “inactive” in each case. The Potency result in [13], in [14], in [15], in assay [16], in [17] and in assay [18] was “inactive” each time. For the same compound, the Potency entry in [19] and in assay [20] was “inactive” each time.

With `C[C@H]1CN(C2CCC(C#N)(c3ccc(F)cc3)CC2)CC[C@@]1(C(=O)O)c1ccccc1` (some centres undefined), the Potency entry in [1], in [2], in assay [3], in assay [4], in [5] and in assay [6] was “inactive” throughout. For the same compound, the Potency result in assay [7], in assay [8], in assay [9], in [10], in assay [11] and in assay [12] was “inactive” throughout. For the same compound, the Potency result in assay [13], in assay [14], in assay [15], in assay [16], in assay [17] and in [18] was “inactive” each time. Further, the Potency entry in [19] and in assay [20] was “inactive” each time.

The record behind these values is PubChem BioAssay (NCATS).
